Broadly, the inhibition is the change of the read-out against control, counted positive when it falls.

Assay [1] has as its target High affinity nerve growth factor receptor (Homo sapiens) (UniProt P04629). The conditions noted are these: at 1 µM.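 Also: each value is the mean percent inhibition of TRKA.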
In assay [2] the target is BDNF/NT-3 growth factors receptor (Homo sapiens) (UniProt Q16620). As to conditions: at 0.1 µM.
Assay [3] has the same target. As to conditions: at 1 µM.
Assay [4] addresses NT-3 growth factor receptor (Homo sapiens) (UniProt Q16288). As to conditions: at 0.1 µM.
Assay [5] has the same target. The conditions noted are these: at 1 µM.
Assay [6] addresses T1, Tyrosine-protein kinase TXK (Homo sapiens) (UniProt P42681).
T1 sequence (whole entry): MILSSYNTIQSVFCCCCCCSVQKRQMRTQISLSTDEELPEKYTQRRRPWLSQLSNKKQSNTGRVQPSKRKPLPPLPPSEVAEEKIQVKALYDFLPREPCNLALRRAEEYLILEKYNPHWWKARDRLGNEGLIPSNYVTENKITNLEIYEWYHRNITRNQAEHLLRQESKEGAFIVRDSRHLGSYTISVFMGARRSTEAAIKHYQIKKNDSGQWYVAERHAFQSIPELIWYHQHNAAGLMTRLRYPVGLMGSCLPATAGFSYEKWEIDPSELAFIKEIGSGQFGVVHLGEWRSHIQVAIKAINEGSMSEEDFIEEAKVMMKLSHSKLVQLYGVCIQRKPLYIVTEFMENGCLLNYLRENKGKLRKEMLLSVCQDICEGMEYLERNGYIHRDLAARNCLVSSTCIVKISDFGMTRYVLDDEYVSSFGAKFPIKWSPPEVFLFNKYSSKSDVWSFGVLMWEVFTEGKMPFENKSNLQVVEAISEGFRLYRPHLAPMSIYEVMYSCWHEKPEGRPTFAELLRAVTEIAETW
As to conditions: at 0.1 µM.

The target of assay [7] is T1, Tyrosine-protein kinase TXK (Homo sapiens). As to conditions: at 1 µM.
Assay [8] concerns the target Non-receptor tyrosine-protein kinase TYK2 (Homo sapiens) (UniProt P29597). The conditions noted are these: at 0.1 µM.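 Also: each value is a mean of the inhibition readings.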
Assay [9] addresses T2, Dual specificity protein kinase TTK (Homo sapiens) (UniProt P33981).
T2 sequence (whole entry): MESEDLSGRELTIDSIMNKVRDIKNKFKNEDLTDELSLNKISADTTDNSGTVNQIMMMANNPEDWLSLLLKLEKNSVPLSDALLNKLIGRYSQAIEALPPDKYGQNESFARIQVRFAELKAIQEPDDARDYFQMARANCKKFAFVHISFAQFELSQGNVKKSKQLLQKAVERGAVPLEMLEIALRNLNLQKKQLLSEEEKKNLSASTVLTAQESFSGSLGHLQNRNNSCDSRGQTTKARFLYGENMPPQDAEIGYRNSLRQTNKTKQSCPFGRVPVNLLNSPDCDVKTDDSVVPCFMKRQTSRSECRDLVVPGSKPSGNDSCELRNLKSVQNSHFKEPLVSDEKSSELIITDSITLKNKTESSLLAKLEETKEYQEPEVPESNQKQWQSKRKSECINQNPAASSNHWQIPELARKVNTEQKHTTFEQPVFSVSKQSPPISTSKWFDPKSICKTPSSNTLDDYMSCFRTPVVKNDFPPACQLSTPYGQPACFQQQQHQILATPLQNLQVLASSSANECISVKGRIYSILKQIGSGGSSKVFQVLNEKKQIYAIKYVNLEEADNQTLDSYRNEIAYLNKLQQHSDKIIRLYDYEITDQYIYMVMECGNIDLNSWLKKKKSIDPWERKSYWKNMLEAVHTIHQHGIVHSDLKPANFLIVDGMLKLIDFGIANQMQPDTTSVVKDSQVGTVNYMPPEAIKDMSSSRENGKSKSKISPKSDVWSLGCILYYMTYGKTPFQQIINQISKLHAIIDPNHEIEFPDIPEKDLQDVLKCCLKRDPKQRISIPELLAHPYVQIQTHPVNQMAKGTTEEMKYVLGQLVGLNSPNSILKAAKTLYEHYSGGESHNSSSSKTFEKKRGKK
The conditions noted are these: at 1 µM.

Assay [10] addresses T3, Aurora kinase A (Homo sapiens) (UniProt O14965).
T3 sequence (whole entry): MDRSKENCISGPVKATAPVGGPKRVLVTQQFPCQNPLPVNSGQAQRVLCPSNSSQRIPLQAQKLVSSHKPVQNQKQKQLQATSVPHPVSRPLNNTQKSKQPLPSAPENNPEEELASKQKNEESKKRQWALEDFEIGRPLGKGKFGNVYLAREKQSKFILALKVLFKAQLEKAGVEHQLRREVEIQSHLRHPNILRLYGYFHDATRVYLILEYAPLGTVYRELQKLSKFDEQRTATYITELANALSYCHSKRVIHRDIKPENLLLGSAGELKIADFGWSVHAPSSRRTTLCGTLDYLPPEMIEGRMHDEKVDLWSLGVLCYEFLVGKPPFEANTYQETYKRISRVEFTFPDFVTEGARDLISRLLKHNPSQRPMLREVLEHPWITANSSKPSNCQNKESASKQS
As to conditions: at 0.1 µM.

Assay [11] deals with T3, Aurora kinase A (Homo sapiens). The conditions noted are these: at 1 µM.
Assay [12] concerns the target Aurora kinase B (Homo sapiens) (UniProt Q96GD4). As to conditions: at 0.1 µM.
The target is the same in assay [13]. The conditions noted are these: at 1 µM.
For assay [14], the target named is T4, Aurora kinase C (Homo sapiens) (UniProt Q9UQB9).
T4 sequence (whole entry): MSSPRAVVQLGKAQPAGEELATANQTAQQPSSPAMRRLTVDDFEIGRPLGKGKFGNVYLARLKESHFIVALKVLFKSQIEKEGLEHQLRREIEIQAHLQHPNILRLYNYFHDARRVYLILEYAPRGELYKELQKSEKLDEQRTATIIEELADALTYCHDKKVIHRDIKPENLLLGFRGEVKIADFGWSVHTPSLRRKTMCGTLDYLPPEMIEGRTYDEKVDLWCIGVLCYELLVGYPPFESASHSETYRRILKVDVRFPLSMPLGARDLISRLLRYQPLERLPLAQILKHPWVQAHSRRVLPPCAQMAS
The conditions noted are these: at 0.1 µM.

The target of assay [15] is T4, Aurora kinase C (Homo sapiens). The conditions noted are these: at 1 µM.
In assay [16] the target is Serine/threonine-protein kinase 10 (Homo sapiens) (UniProt O94804). The conditions noted are these: at 0.1 µM.
Assay [17] has the same target. The conditions noted are these: at 1 µM.
The target of assay [18] is T5, Mitogen-activated protein kinase kinase kinase kinase 2 (Homo sapiens) (UniProt Q12851).
T5 sequence (whole entry): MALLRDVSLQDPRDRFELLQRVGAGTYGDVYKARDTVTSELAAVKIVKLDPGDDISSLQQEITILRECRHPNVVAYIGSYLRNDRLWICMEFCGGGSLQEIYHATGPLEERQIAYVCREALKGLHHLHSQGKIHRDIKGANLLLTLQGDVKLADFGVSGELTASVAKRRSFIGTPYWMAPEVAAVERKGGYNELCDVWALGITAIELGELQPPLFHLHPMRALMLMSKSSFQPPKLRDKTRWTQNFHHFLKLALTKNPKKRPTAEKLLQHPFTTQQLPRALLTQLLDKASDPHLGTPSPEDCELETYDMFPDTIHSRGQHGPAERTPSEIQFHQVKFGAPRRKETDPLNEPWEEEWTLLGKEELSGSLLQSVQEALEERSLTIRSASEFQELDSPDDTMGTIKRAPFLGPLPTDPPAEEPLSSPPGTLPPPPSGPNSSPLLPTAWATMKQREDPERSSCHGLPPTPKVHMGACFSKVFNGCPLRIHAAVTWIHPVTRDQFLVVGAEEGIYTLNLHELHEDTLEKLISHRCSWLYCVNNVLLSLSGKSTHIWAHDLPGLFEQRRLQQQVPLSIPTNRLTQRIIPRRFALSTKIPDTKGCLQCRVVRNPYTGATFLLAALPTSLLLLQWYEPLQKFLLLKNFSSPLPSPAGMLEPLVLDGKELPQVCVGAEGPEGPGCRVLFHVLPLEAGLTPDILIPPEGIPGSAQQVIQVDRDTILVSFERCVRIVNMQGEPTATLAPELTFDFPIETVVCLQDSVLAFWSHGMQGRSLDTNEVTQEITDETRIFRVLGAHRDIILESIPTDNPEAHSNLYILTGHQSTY
As to conditions: at 0.1 µM.

Assay [19] deals with T5, Mitogen-activated protein kinase kinase kinase kinase 2 (Homo sapiens). As to conditions: at 1 µM.
Assay [20] has as its target Mitogen-activated protein kinase kinase kinase kinase 4 (Homo sapiens) (UniProt O95819). The conditions noted are these: at 0.1 µM.

Chain of Serine/threonine-protein kinase 10 (Homo sapiens) (O94804 whole entry, looked up): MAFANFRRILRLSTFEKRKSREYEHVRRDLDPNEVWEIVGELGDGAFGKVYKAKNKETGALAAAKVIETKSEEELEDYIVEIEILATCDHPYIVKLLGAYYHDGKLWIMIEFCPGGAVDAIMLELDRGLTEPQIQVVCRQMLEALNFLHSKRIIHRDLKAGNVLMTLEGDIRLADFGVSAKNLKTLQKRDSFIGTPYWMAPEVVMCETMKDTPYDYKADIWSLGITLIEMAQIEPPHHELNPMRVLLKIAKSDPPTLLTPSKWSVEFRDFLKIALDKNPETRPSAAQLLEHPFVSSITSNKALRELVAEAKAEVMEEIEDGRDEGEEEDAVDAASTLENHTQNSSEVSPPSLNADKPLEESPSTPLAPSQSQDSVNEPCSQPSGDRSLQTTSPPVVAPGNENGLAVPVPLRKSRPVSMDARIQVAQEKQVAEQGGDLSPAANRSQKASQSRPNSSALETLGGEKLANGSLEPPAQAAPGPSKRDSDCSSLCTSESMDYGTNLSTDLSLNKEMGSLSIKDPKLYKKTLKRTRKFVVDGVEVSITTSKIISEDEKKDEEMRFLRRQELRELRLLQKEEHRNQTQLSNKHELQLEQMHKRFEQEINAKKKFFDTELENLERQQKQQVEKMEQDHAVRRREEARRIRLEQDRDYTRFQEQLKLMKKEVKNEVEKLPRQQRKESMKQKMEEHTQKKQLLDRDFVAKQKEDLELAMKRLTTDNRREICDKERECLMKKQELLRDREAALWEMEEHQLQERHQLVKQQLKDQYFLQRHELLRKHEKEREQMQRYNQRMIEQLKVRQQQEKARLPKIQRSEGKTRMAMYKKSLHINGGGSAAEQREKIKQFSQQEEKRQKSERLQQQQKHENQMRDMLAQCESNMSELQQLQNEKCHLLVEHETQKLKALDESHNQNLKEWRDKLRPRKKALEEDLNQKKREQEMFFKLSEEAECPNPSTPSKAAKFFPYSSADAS
Chain of NT-3 growth factor receptor (Homo sapiens) (Q16288 32-839 limits assumed): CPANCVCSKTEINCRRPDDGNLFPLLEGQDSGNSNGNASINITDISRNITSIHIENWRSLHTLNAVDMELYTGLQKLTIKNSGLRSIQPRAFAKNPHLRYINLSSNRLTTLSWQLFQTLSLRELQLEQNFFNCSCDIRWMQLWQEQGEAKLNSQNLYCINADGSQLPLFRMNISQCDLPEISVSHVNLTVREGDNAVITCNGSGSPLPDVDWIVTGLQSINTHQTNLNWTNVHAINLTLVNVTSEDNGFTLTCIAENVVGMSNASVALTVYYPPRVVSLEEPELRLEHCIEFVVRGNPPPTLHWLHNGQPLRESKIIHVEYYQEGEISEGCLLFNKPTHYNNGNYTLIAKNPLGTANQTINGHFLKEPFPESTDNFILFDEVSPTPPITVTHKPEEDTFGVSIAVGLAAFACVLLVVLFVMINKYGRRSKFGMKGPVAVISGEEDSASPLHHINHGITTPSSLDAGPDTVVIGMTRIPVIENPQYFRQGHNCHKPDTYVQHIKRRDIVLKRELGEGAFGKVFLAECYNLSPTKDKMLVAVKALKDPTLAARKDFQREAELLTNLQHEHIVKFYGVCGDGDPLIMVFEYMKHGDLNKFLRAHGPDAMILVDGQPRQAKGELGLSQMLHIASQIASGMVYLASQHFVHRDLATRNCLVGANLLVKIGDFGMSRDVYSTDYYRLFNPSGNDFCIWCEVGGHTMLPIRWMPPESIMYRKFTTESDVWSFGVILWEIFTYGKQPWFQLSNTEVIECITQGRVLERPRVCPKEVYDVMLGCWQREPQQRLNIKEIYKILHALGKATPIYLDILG
Chain of Non-receptor tyrosine-protein kinase TYK2 (Homo sapiens) (P29597 whole entry): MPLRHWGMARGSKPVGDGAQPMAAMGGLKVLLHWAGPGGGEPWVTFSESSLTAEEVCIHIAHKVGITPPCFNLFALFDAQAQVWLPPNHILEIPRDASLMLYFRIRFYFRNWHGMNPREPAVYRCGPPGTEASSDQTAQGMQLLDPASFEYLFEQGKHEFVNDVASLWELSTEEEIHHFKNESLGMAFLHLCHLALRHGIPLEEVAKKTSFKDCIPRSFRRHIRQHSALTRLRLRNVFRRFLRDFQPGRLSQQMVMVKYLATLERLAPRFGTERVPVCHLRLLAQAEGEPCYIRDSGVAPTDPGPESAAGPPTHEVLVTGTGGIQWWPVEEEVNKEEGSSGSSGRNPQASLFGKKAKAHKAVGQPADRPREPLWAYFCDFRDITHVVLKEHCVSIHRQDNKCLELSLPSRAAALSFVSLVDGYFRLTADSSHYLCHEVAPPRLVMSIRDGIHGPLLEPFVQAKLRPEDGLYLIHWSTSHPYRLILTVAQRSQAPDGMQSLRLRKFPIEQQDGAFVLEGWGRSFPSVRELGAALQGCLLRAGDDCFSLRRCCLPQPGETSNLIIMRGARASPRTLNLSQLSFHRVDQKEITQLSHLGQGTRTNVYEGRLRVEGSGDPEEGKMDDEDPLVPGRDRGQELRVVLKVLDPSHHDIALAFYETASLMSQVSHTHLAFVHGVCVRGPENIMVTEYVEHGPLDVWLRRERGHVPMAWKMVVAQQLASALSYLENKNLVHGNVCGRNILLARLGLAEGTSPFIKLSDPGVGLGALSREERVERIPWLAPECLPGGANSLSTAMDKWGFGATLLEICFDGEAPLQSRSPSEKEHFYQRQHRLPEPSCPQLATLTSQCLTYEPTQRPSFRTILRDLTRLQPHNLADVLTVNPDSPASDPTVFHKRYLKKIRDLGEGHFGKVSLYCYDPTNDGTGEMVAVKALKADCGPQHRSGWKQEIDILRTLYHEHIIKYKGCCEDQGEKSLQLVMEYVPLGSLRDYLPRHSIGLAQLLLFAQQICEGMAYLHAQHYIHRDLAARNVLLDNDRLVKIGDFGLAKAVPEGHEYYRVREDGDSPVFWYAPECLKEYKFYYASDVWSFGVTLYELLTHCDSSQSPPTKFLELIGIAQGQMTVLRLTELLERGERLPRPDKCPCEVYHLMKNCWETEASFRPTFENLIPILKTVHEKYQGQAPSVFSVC
Chain of High affinity nerve growth factor receptor (Homo sapiens) (P04629 33-796 limits assumed): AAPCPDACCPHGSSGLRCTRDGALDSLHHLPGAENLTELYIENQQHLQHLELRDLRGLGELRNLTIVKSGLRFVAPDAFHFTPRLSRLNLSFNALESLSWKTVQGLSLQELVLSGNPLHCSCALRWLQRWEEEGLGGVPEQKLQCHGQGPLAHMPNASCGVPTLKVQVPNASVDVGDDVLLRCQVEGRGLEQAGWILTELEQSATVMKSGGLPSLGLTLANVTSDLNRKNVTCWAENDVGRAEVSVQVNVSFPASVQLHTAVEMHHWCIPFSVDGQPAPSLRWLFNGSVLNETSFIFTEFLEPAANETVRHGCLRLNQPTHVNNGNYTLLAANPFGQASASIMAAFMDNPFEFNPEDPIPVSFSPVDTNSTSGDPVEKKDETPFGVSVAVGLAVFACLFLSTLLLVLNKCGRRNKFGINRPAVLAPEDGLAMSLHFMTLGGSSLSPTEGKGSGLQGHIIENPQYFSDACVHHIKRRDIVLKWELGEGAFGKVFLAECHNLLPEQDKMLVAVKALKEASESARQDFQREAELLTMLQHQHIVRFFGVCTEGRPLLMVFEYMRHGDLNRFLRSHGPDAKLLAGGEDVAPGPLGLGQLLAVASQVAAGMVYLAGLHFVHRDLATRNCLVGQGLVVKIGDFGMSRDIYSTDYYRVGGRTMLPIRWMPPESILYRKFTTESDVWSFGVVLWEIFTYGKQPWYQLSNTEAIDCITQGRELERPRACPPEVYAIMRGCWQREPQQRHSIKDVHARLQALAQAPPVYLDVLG
Chain of Aurora kinase B (Homo sapiens) (Q96GD4 whole entry): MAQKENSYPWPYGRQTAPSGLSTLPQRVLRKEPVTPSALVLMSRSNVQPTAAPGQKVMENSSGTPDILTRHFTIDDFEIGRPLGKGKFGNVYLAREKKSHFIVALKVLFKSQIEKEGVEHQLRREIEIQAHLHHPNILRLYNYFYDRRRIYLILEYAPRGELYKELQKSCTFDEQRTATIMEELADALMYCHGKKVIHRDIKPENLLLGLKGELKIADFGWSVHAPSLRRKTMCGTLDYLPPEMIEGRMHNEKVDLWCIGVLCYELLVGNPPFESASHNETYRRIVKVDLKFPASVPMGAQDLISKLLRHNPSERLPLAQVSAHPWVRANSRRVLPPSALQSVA
Chain of BDNF/NT-3 growth factors receptor (Homo sapiens) (Q16620 32-822 limits assumed): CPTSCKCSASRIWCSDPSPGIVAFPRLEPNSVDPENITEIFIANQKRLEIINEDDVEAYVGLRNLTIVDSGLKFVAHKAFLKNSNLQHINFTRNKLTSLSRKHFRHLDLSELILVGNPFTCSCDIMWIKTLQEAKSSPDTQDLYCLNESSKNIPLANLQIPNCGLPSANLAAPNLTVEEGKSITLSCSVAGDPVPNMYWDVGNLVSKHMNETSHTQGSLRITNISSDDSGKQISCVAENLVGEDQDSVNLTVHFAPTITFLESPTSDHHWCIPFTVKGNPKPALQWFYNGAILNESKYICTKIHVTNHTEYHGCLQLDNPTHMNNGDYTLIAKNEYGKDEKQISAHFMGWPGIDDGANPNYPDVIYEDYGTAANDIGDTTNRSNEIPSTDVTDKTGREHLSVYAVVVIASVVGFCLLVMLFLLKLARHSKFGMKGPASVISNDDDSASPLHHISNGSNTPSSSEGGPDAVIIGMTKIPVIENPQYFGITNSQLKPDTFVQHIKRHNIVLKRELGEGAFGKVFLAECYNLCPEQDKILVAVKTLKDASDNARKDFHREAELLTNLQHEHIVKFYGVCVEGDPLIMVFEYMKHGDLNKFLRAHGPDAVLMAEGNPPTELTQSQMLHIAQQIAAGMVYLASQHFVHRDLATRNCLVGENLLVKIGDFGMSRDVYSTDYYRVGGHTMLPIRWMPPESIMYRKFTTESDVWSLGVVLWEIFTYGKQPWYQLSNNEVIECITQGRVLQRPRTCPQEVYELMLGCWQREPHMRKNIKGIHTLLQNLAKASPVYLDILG

Regarding `CNC(=O)c1cncc(/C=C/c2ccccc2C)c1`, the inhibition was 1.73% in assay [1]; 2.61% in [2]; 4.3% in assay [3]; 3.82% in [4]; 5.34% in assay [5]; 6.85% in assay [6]. Further, the inhibition in [7] was 24.5%; in assay [8], -2.79%; in assay [9], 11.7%; in assay [10], 1.35%; in assay [11], 9.59%; in assay [12] it was 3.77%. Besides, the inhibition in assay [13] is -0.01%; in [14], 2.1%; in [15], -3.67%; in [16] it was 6.73%; in assay [17] it was 9.43%; in assay [18], 0.94%. Moreover, the inhibition amounted to 2.16% in [19] and 8.34% in [20].
For `CCS(=O)(=O)c1ccc(OC)c(Nc2ncc(-c3cccc(C(C)=O)c3)o2)c1`, the inhibition worked out at 9.16% in [1]; 4.28% in [2]; 20.5% in assay [3]; 4.38% in [4]; 29.4% in assay [5]; 13% in assay [6]. For the same molecule, the inhibition in [7] was 50.5%; in [8], -3.16%; in assay [9], 8.55%; in assay [10], 2.45%; in assay [11], 15.3%; in assay [12], 3.08%. In addition, the inhibition is 6.28% in assay [13]; 4.6% in assay [14]; -0.45% in [15]; 6.16% in [16]; 9.95% in assay [17]; -0.26% in [18]. For the same molecule, the inhibition in assay [19] is 3.22%; in [20], 3.37%.
Take `Cc1cc(O)cc(C)c1/C=C/c1cncc(C(N)=O)c1`: the inhibition in assay [1] came to 1.48%; in [2], 1.71%; in assay [3] it was 0.87%; in assay [4], 1.25%; in [5], 0.56%; in [6], 5.98%. Moreover, the inhibition was 27.9% in assay [7]; -2.57% in assay [8]; 2.18% in assay [9]; 2.32% in assay [10]; 11.7% in assay [11]; 2.21% in assay [12]. Moreover, the inhibition in assay [13] was determined as 7.09%; in assay [14] it was 8.73%; in assay [15], 1.85%; in assay [16], 4.97%; in assay [17], 20.2%; in [18] it was 2.32%. Further, the inhibition in assay [19] stood at 8.96%; in [20], 4.83%.
With `NS(=O)(=O)c1ccc(N/N=C2\C(=O)Nc3ccc(C(=O)NCc4ccncc4)cc32)cc1`, the inhibition was found to be 33.7% in [1]; 13% in assay [2]; 60% in [3]; 19.2% in assay [4]; 66.2% in [5]; 2.66% in assay [6]. In addition, the inhibition was 5.17% in [7]; -8.31% in assay [8]; 69.2% in [9]; 6.11% in [10]; 54.9% in [11]; 3.41% in [12]. The inhibition was determined as 11% in assay [13]; 1.92% in [14]; 14.6% in assay [15]; 4.56% in assay [16]; 9.47% in assay [17]; 0.75% in assay [18]. The inhibition in assay [19] is 4.07%; in [20], 11.2%.
Turning to `CN(c1ccc(NC(=O)NCCN2CCOCC2)cc1)c1ccnc(Nc2ccc(CS(C)(=O)=O)cc2)n1`, the inhibition in [1] was found to be 5.98%; in [2], 3.15%; in assay [3], 8%; in [4] it was 1.78%; in assay [5] it was 11.3%; in [6], 16.9%. For the same molecule, the inhibition in assay [7] was 57.7%; in assay [8] it was -6.06%; in [9], 7.72%; in [10], 24.5%; in assay [11], 93.9%; in [12], 29.7%. The inhibition came out at 76.9% in assay [13]; 43.8% in assay [14]; 104% in [15]; 11.9% in [16]; 34.2% in assay [17]; 0.62% in assay [18]. Besides, the inhibition in [19] was found to be 3.53%; in assay [20], 4.19%.
As to `CS(=O)(=O)CCNCc1ccc(-c2ccc3ncnc(Nc4ccc(OCc5cccc(C(F)(F)F)c5)cc4)c3c2)o1`, the inhibition was determined as 7.21% in [1]; 4.9% in assay [2]; 17.5% in assay [3]; 3% in [4]; 10.1% in [5]; 5.9% in assay [6]. The inhibition in [7] was 5.59%; in assay [8], -2.56%; in assay [9], 8.3%; in assay [10], 3.79%; in assay [11], 4.78%; in [12], 5.65%. Besides, the inhibition in assay [13] was 4.87%; in [14], 1.93%; in assay [15], 4.53%; in [16] it was 9.88%; in [17] it was 11.7%; in assay [18] it was -0.93%. Also, the inhibition came out at 2.32% in assay [19] and 2.66% in assay [20].
